# HT1080NT lethal = qHTS for induction of synthetic lethality in tumor cells producing 2HG: qHTS for the HT-1080-NT fibrosarcoma cell line | HT-1080-NT fibrosarcoma viability, CellTiter-Glo ATP luminescence, 48 h | Potency, µM (series often up to 46.1 µM), for inactives: top-dose activity, negative = less viability, usual class: cytotoxic | actives 1.6% (n = 360,000) | AID 686970, 2013;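 further: NT is the 2HG producing partner of a matched IDH1 knockdown line; potency means the concentration at half of the fitted maximal effect; 0% = DMSO-treated cells and -100% = media-only wells without cells; nearly all actives have a fitted effect of over 55% in size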
#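 A 48-hour cytotoxicity screen used HT-1080-NT cells plated 2 hours before compound delivery. ATP-based CellTiter-Glo luminescence measured viability, normalized to DMSO and no-cell controls.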
# IL1B secr inh = qHTS for Inhibitors of Inflammasome Signaling: IL-1-beta AlphaLISA Primary Screen. THP-1 LPS/ATP IL-1B secretion, AlphaLISA, 16 h; hits give low values. activity change, % at 57.5 µM. actives 4.7% (n = 360,000). AID 743279, 2014; in the data active means activity change below about -50%; inconclusive means mostly about -30% to -49%
#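 THP-1 cells pretreated 1 hr with compounds (up to 57.5 uM final), then stimulated with LPS (250 ng/mL final) plus ATP (1.25 mM final); secreted IL-1B measured by AlphaLISA after 16 hr, decreased signal indicating inhibition.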
# TDP1 cell noCPT = qHTS for Inhibitors of human tyrosyl-DNA phosphodiesterase 1 (TDP1): qHTS in cells in absence of CPT | DT40 Tdp1-/- hTDP1 cells, no CPT, ATP luminescence, 48 h | Potency, µM (series often up to 46.2 µM), inactives show at the highest dose activity change, negative = growth inhibition, most hits filed as inhibitors | actives 15% (n = 420,000) | AID 686978, 2013; further: potency means the concentration at half of the fitted maximal effect; nearly all actives have a fitted effect of over 55% in size
#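 Luminescent ATP content (CellTiter-Glo) served as the growth readout. Knockout chicken DT40 cells expressing human TDP1 were exposed to compounds without camptothecin for a minimum 48 hr at 37 °C.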
# DT40 TDP1 CPT = qHTS for Inhibitors of human tyrosyl-DNA phosphodiesterase 1 (TDP1): qHTS in cells in presence of CPT. chicken DT40 Tdp1-/-;hTDP1 cells + 20 nM CPT, ATP luminescence, 48 h. AID 686979, 2013. actives 12% (n = 420,000). Potency, µM (top dose mostly 46.2 µM), inactives show at the highest dose activity change, negative = growth inhibition, hits mostly inhibitors; further: potency means the concentration at half of the fitted maximal effect; nearly all actives have a fitted effect of over 55% in size
#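 Cell growth measured by CellTiter-Glo luminescence after a minimum 48 h, 37 C compound exposure with 20 nM CPT in Tdp1-knockout DT40 cells stably expressing hTDP1, seeded 400/well; qHTS titration format.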
# HT1080 IDH1KD tx = qHTS for induction of synthetic lethality in tumor cells producing 2HG: qHTS for the HT-1080-IDH1KD cell line. HT-1080 IDH1 knockdown viability, ATP luminescence, 48 h. Potency, µM (top dose mostly 46.1 µM), for inactives: top-dose activity, negative = toxicity, usual class: cytotoxic. actives 2% (n = 360,000);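 further: potency means the concentration at half of the fitted maximal effect; 0% = DMSO wells and -100% = cell-free medium wells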
#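 HT-1080-IDH1KD cells (IDH1 knocked down), 750/well in RPMI with 5% FBS, treated with compound 48 h at 37 degrees C. Viability by CellTiter-Glo luminescence, normalised to DMSO and no-cell wells; concentration-response curves classed.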
# ELG1 DNA repair = qHTS screen for small molecules that inhibit ELG1-dependent DNA repair in human embryonic kidney (HEK293T) cells expressing luciferase-tagged ELG1 | actives 2.3% (n = 330,000) | HEK293T ELG1-luciferase reporter, luminescence, 16 h; DNA damage induced by 5-fluorouridine | AID 504467, 2011 | Potency, µM (doses to about 46.1 µM), for inactives: at the highest dose activity change, negative = inhibition, actives largely listed as inhibitors; further: potency means the concentration at half of the fitted maximal effect; nearly all actives have a fitted effect of over 55% in size
#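 In this reporter screen, reduction of luminescence relative to DMSO vehicle indicated activity. Compounds and 5-fluorouridine were added together to 2,000 cells per well, incubated for 16 hr at 37 °C, then developed with ONE-Glo.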
# Starred values were filed as active, the others as inactive; ? = inconclusive; / = no result given; [ ] = remark or other dose. Only some compounds are listed: those with a hit (about 19% of all), similar ones and a draw of the others. Unless noted, the call rests on the fitted dose curve; in most records, active means well fitted curve in the direction sought with a large enough effect; inconclusive means small, poorly fitted or top-dose-only effect, or another doubt; inactive means no such curve, though single readings can be large; an effect the other way counts as inactive or inconclusive. Unless noted, on the % scale 0 is the no-effect control and ±100 the full control effect.
SMILES,HT1080NT lethal,IL1B secr inh,TDP1 cell noCPT,DT40 TDP1 CPT,HT1080 IDH1KD tx,ELG1 DNA repair
O=C(Nc1ccccc1[N+](=O)[O-])C1COc2ccccc2O1 (stereo not given),2.1%,10.2,0.0%,2.0%,0.0%,?
CCc1cccc(Nc2c3c(nc4ncnn24)CCC3)c1,11.3%,85.6,20.6µM*,?,-0.6%,4.4%
O=C1CC(N2CCN(c3ccccn3)CC2)C(=O)N1c1ccc(F)cc1 (stereo not given),15.3%,-4.3,-12.3%,-9.1%,?,17.2%
Cc1cc(C(=O)c2ccccc2)c(NC(=O)CCl)s1,?,-100.4*,23.1µM*,9.2µM*,?,-28.3%
CSCCC(NC(=O)c1ccco1)C(=O)N1CCN(C(c2ccccc2)c2ccccc2)CC1 (stereo not given),-9.2%,?,16.4µM*,23.1µM*,-1.9%,-29.2%
CCOC(=O)c1c(C)[nH]c(C(=O)OCC(=O)NCc2ccc(OC)c(OC)c2)c1C,-28.8%,5.3,18.4µM*,8.2µM*,?,?
COCCNc1ccc([N+](=O)[O-])cc1C(=O)Nc1cccc(C)n1,0.1%,0.0,?,13µM*,-10.8%,?
CCN1CC(CN(C)Cc2cn(-c3cccc(C)c3)nc2-c2cccc(F)c2)CC1=O (stereo not given),2.1%,?,18.4µM*,16.4µM*,-6.6%,-16.8%
Cc1ccc(Cn2cnc3ccccc32)cc1C,-8.4%,3.1,16.4µM*,13µM*,-29.9%,22.6%
Cc1cc(N2C(=O)[C@@H]3[C@H](C2=O)[C@@H]2C[C@H]3C(Br)C2Br)no1 (stereo not given in full),6.7%,18.9,-9.3%,2.5%,10.2%,-3.6%
O=C(CCCN1C(=O)/C(=C/c2ccccc2Cl)SC1=S)N1CCOCC1,-5.9%,?,16.4µM*,?,-0.9%,?
CCCN1CNc2c(c(=O)[nH]c(=S)n2CCc2ccc(C)cc2)C1,8.2%,/,?,?,15.7%,/
CCOC(=O)c1cnn(-c2ccc(OC)cc2)c1C1CCN(C(=O)OC(C)(C)C)CC1,/,/,25.9µM*,?,/,/
Cc1cccc(Cn2c(=O)n(Cc3ccc4c(c3)OCO4)c(=O)c3oc4ccccc4c32)c1,/,/,-12.4%,-16.6%,/,/
Cc1cccc2cc(CN(CCCO)C(=O)Nc3ccc(Cl)cc3)c(=O)[nH]c12,?,?,20.6µM*,?,?,20.6µM*
CCOc1ccc(-n2c(=O)c3c(C)c(C)sc3n(CC(=O)Nc3ccc(CC)cc3)c2=O)cc1,/,/,-22.3%,?,/,/
COc1cc(NS(=O)(=O)c2ccc(NC(=S)NC(=O)c3cccs3)cc2)nc(OC)n1,9.1%,24.8,0.2%,-8.6%,14.4%,-3.9%
CN(C)c1ccc(/C=N/Nc2nncc3ccccc23)cc1,4.4%,54.1,13µM*,?,0.8%,?
CC(=O)Oc1ccc(N2C(=O)c3cccc4c([N+](=O)[O-])ccc(c34)C2=O)cc1,-4.1%,?,5.8µM*,3.66µM*,-10.8%,18.3µM*
COCCN(Cc1nc(-c2ccc(-c3ccccc3)cc2)oc1C)C(C)C,-13.2%,13.3,20.6µM*,14.6µM*,-7.1%,?
COc1ccc(-n2c(SCC(=O)NCC3CCCO3)nc3c([nH]c4ccccc43)c2=O)cc1 (stereo not given),3.2%,18.2,-6.8%,5.9%,0.0%,?
COc1ccc(C(CNC(=O)COc2ccc(Cl)cc2C)N2CCCCC2)cc1 (stereo not given),13.5%,30.7,-22.6%,?,19.0%,-1.9%
N#Cc1c(NC(=O)CSc2nc(-c3ccccc3)cc(C(F)(F)F)n2)sc2c1CCC2,16.5%,-13.3,?,-19.4%,12.0%,7.31µM*
Cc1ccc(C(=O)N2CC(=O)Nc3ccc(F)cc3C2c2ccccc2)cc1[N+](=O)[O-] (stereo not given),-14.2%,0.0,20.6µM*,18.4µM*,-21.2%,?
CCN1C(=O)C(CC(=O)Nc2ccc(F)cc2)N(CCCN2CCN(c3ccc(F)cc3)CC2)C1=S (stereo not given),29.1µM*,?,14.6µM*,14.6µM*,?,?
SMILES,HT1080NT lethal,IL1B secr inh,TDP1 cell noCPT,DT40 TDP1 CPT,HT1080 IDH1KD tx,ELG1 DNA repair
CC(C)(C)c1nc(CN2CCOCC2)ccc1O,3.9%,5.5,-17.3%,-10.8%,10.5%,1.2%
COc1ccc(Cn2c(SCC#N)nc3ccc(N4CCOCC4)cc3c2=O)cc1,-19.6%,-10.5,?,?,-16.2%,?
Cc1ccc(-c2nc(C3CCCN(S(=O)(=O)c4ccc(C)cc4)C3)no2)cc1 (stereo not given),3.7%,0.0,?,16.4µM*,-0.3%,?
COc1cccc(CNC(=O)CCCn2nc(C)c3sc4ccccc4c3c2=O)c1,/,/,?,16.4µM*,/,/
Cc1ccc(NC(=O)CN(C)C(=O)c2ccc(Cl)nc2)cc1,21.6%,-2.9,-21.4%,-5.9%,16.1%,4.0%
Nc1nc(Cl)cc(Nc2ccccc2Cl)n1,1.4%,-15.9,-6.6%,-12.2%,1.6%,?
NC(=O)C1CCCN(C(=O)c2ccc(NC(=O)c3cccs3)cc2)C1 (stereo not given),-8.7%,-14.7,-2.4%,-13.8%,-3.2%,21.8%
CCC(C)(C)NC(=O)C(c1ccc(OC)cc1)N(C(=O)CCC(=O)Nc1cc(C)on1)c1ccc(F)cc1 (stereo not given),?,-11.3,?,-19.8%,-7.0%,-17.5%
O=C(COC(=O)Cc1c(Cl)cccc1Cl)NCC1CCCO1 (stereo not given),12.4%,17.2,-20.5%,-2.9%,14.6%,-7.8%
CCOC(=O)Cn1ccc(NC(=O)COc2ccc(F)cc2)n1,2.9%,-25.5,-9.7%,-18.3%,6.6%,8.6%
COc1cc(OC)c(OC)cc1/C=C/c1nc2cc3ccccc3cc2c(=O)n1-c1ccc(F)cc1F,/,/,8.2µM*,11.6µM*,/,/
CS(=O)(=O)n1c2ccccc2c(=O)n1-c1ccccc1CCl,11.1%,-12.6,?,?,0.2%,/
CCCNC(=O)c1csc(Nc2cccc3ccccc23)n1,-4.8%,11.9,?,?,5.4%,-26.1%
CCOc1ccccc1NC(=O)CSc1nc2c(oc3ccccc32)c(=O)n1C(C)C,/,/,-13.4%,-3.0%,/,/
COC(=O)Cn1c(=O)c2cccn2c2ccc(F)cc21,/,/,-18.1%,-19.1%,/,/
O=C(NC1CCCCC1)N(CCO)Cc1cc2cc3c(cc2[nH]c1=O)OCCO3,11.1%,7.1,?,?,1.8%,0.0%
O=S1(=O)CC(N2CCC(Cc3ccccc3)CC2)CN1C1CCCC1 (stereo not given),-0.7%,14.5,?,?,-0.3%,/
